Experimental data published in PubChem BioAssay AID488969 (Vanderbilt High Throughput Screening Facility, 2010).
Whole data set: some 110,000 compounds, median “z-score” near -0.1, cut for the highest 2% near 2. This excerpt belongs to a sample that is enriched for the highest values. The source made the active and inactive calls.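 The calls were made as follows: active = z-score in the third read window above 3 or below -3; inactive = the rest.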

target: Metabotropic glutamate receptor 8 (Rattus norvegicus) (UniProt P70579); test: mGluR8 Gi/Go-coupled signaling modulation – cell-based, rat, thallium flux, HTS, primary screen (AID 488969); settings: HEK293 rat mGluR8, GIRK (G protein-gated inwardly rectifying potassium channel) thallium flux, FluoZin2; at 10 µM; stronger effect = higher value
Sequence (P70579 whole entry, looked up): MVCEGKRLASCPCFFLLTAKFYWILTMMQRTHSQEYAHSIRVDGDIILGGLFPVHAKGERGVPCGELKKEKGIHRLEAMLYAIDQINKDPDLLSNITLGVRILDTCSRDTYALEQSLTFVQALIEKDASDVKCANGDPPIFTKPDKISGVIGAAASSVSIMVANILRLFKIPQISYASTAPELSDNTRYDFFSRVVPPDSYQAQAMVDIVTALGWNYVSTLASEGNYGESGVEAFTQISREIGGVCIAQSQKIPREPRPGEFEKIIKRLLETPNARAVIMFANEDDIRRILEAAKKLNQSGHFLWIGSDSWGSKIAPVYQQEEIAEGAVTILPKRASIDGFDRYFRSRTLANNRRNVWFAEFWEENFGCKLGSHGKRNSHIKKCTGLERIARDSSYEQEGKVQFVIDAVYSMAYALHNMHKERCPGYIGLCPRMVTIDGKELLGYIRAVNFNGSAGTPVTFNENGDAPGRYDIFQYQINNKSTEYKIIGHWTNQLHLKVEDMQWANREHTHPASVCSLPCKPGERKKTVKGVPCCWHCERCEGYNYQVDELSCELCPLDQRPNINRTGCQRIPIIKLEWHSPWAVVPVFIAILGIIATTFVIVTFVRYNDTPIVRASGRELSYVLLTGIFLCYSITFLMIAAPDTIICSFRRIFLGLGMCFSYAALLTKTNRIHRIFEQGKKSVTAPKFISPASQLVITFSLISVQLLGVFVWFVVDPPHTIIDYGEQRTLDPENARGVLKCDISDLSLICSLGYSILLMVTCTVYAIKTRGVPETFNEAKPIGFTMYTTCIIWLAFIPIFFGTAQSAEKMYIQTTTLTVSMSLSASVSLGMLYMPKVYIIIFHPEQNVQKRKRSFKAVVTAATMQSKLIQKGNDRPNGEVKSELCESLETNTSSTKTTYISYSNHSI

Question: Cc1nn(Cc2ccccc2)c(C)c1C=C1C(=O)NC(=S)NC1=O was tested. Which z-score did it give?
Answer: -0.287

Question: With COc1ccccc1N(CC(=O)NC1CCCCC1)C(=O)c1cnn(C(C)C)c1 as the compound, how does the z-score read?
Answer: 0.21

Question: C=CCn1c(O)c(/C=C2/C=CC=N2)c(=O)[nH]c1=O was tested. Which z-score did it give?
Answer: -0.219

Question: For Cc1cccc(N2C(=O)NC(=O)/C(=C\c3cccn3-c3ccc(Cl)cc3)C2=O)c1, which z-score is on record?
Answer: -0.0172

Question: How did the z-score turn out when O=[N+]([O-])c1ccc(C2[C@H]3C(c4ccccc4)=NC4(CCCCC4)N23)cc1 (some centres not stated) was run?
Answer: -0.0546

Question: Which z-score does the source give for COc1cc(-n2c(=S)[nH]c3ccccc3c2=O)c(Cl)cc1Cl here?
Answer: 6.65 (active)

Question: How did the z-score turn out when Cn1cccc1CNCCc1ccccc1 was run?
Answer: 6.88 (active)

Question: CCCCc1nc(N2CCNCC2)c(C#N)c2c1CSC(C)(C)C2 was tested. Which z-score did it give?
Answer: 2.01

Question: With O=c1[nH]c(=O)n(Cc2ccccc2)c(O)c1C=Nc1ccc(CN2CCOCC2)cc1 as the compound, how does the z-score read?
Answer: -0.0494

Question: c1ccc(CNCCc2ccc3c(c2)OCO3)nc1 was tested. Which z-score did it give?
Answer: -0.496

Question: With O=C(CN1C(=O)CN=C(c2ccccc2)c2ccccc21)NCc1ccco1 as the compound, how does the z-score read?
Answer: -0.206

Question: How did the z-score turn out when CCN(CC)c1ccc(CN2CC=C(c3ccc(F)cc3)CC2)cc1 was run?
Answer: 0.0485

Question: How did the z-score turn out when CN1/C(=C\C=C\C2=[N+](C)c3ccc4ccccc4c3C2(C)C)C(C)(C)c2ccccc21 was run?
Answer: 5.85 (active)

Question: For COCCn1c(-c2ccccc2)cc(C(=O)O)c1C, which z-score is on record?
Answer: 2.06

Question: How did the z-score turn out when CCOc1ccc(N=Cc2c(O)n(C(C)(C)C)c(=O)[nH]c2=O)cc1 was run?
Answer: -0.283

Question: Which z-score does the source give for CN1CCN(Cc2ccc(Br)s2)CC1 here?
Answer: 0.759

Question: With Cc1ccc(Cc2c(C)nc3nc(SCC(=O)N4CCC5(CC4)OCCO5)nn3c2C)cc1 as the compound, how does the z-score read?
Answer: -0.0184

Question: With CCCCn1c(O)c(C(C)=NCCCN(C)C)c(=O)[nH]c1=O as the compound, how does the z-score read?
Answer: 0.319

Question: How did the z-score turn out when O=C(c1ccc2c(c1)ncn2C1CCCCCC1)N1CCC2(CC1)OCCO2 was run?
Answer: -0.0497

Question: How did the z-score turn out when N#CC1=C(N)Oc2c(c(=O)oc3ccccc23)C1c1ccncc1 (configuration not stated) was run?
Answer: -0.0723

Question: How did the z-score turn out when CCCCn1c(O)c(C(CC)=NCc2cc(OC)cc(OC)c2)c(=O)[nH]c1=O was run?
Answer: -0.703

Question: For O=C(c1ccccc1F)c1cn(CC(=O)N2CCCCC2)c2ccccc12, which z-score is on record?
Answer: -0.152

Question: Which z-score does the source give for O=C(Cn1c(=S)[nH]c2ccccc2c1=O)N1CCC2(CC1)OCCO2 here?
Answer: 0.264

Question: With CCC(=NCCCN(CC)CC)c1c(O)n(C2CCCCC2)c(=O)[nH]c1=O as the compound, how does the z-score read?
Answer: -0.25

Question: With CN1CCC(N(C)c2nc(-c3ccccc3)nc3ccccc23)CC1 as the compound, how does the z-score read?
Answer: 0.199

Question: For CCOc1ccc(-n2c(O)c(C=NCCCn3ccnc3)c(=O)[nH]c2=O)cc1, which z-score is on record?
Answer: 0.0171

Question: O=C(NC(Oc1ccccc1)C(Cl)(Cl)Cl)c1ccccc1 (configuration not stated) was tested. Which z-score did it give?
Answer: -0.149

Question: How did the z-score turn out when Cc1ccc(OP(=O)(NCc2ccccc2)Oc2ccc(C)cc2)cc1 was run?
Answer: -0.00664

Question: For CCOC(=O)C(O)(c1ccc(N(CC)S(=O)(=O)c2ccc(C)cc2)cc1)C(F)(F)F (configuration not stated), which z-score is on record?
Answer: 2.37

Question: Which z-score does the source give for CCn1c(P(C)(=O)O)nc2ccccc21 here?
Answer: -0.338

Question: How did the z-score turn out when CC1=NN(c2ccccc2)C(=O)C1/C=C1/C(=O)NC(=O)N(c2cccc(C)c2)C1=O (configuration not stated) was run?
Answer: -0.395

Question: Which z-score does the source give for COc1cc2[nH]c(=O)n(-c3cccc(Cl)c3)c(=O)c2cc1OC here?
Answer: -0.0317
